Data: PubChem BioAssay (EPA / NIEHS)
Activity calls are given as the source filed them. Rule for the calls: active = hit-call score of the fitted dose curve at least 0.9, where 1 is the maximum; inactive = score below 0.9.

Tests used:
Conditions in all cases: mRNA level, 48 h; actives raise or lower the signal
[1] = read-out: Bcl-2 (BID) gene, BID (gene 637); test: LTEA_HepaRG_BID: Life Technologies and Expression Analysis (LTEA) Assay for Bcl-2 (BID) gene using HepaRG (AID 2283476)
In short: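 Gene expression by qRT-PCR in HepaRG cells after 48 h exposure, duplicate wells, eight half-log concentrations topping at 100 uM in 0.5% DMSO. Normalized to ACTB, GAPDH, POLR2A; bidirectional fitting relative to DMSO.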

[2] = read-out: Caspase-3 (Homo sapiens) (UniProt P42574); test: LTEA_HepaRG_CASP3: Life Technologies and Expression Analysis (LTEA) Assay for cysteine-aspartic acid protease (CASP3) using HepaRG (AID 2283477)
In short: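 Read-out is CASP3 mRNA level by TaqMan qRT-PCR in human HepaRG cells after 48 h chemical exposure. Eight half-log concentrations topping at 100 uM were tested in 0.5% DMSO; gain or loss was fitted relative to DMSO.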

[3] = read-out: Cytochrome P450 (CYP24A1), CYP24A1 (gene 1591); test: LTEA_HepaRG_CYP24A1: Life Technologies and Expression Analysis (LTEA) Assay for Cytochrome P450 (CYP24A1) using HepaRG (AID 2283478)
In short: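 HepaRG, 48 h chemical exposure, 8-pt half-log CRC from 100 uM, 0.5% DMSO vehicle, duplicates. Endpoint: CYP24A1 mRNA by Fluidigm TaqMan qRT-PCR, normalized ACTB/GAPDH/POLR2A; gain/loss fit vs DMSO.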

[4] = read-out: Cytochrome P450 (CYP1A2), CYP1A2 (gene 1544); test: LTEA_HepaRG_CYP1A2: Life Technologies and Expression Analysis (LTEA) Assay for Cytochrome P450 (CYP1A2) using HepaRG (AID 2283479)
In short: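 CYP1A2 transcript induction or loss, quantified by Fluidigm qRT-PCR against three housekeeping genes, was fitted bidirectionally against 0.5% DMSO controls. Human HepaRG cells received eight half-log concentrations from 100 uM over 48 h.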

[5] = read-out: cysteine-aspartic acid protease (CASP8), CASP8 (gene 841); test: LTEA_HepaRG_CASP8: Life Technologies and Expression Analysis (LTEA) Assay for cysteine-aspartic acid protease (CASP8) using HepaRG (AID 2283480)
In short: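 Differentiated human HepaRG cells, plated 48 h then switched to serum-free induction medium, were exposed in duplicate for 48 h to 8 half-log concentrations up to 100 uM in 0.5% DMSO. CASP8 mRNA was quantified by qRT-PCR, normalized to ACTB/GAPDH/POLR2A.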

[6] = read-out: Cytochrome P450 (CYP2B6), CYP2B6 (gene 1555); test: LTEA_HepaRG_CYP2B6: Life Technologies and Expression Analysis (LTEA) Assay for Cytochrome P450 (CYP2B6) using HepaRG (AID 2283481)
In short: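 HepaRG cells plated 48 h, switched to serum-free induction medium, then dosed 48 h (8 points, half-log from 100 uM, 0.5% DMSO). RNA isolated; CYP2B6 expression measured by qRT-PCR; gain or loss fitted relative to DMSO.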

[7] = read-out: Cytochrome P450 2C19 (Homo sapiens) (UniProt P33261); test: LTEA_HepaRG_CYP2C19: Life Technologies and Expression Analysis (LTEA) Assay for CYP2C19 using HepaRG (AID 2283482)
In short: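 Transcript levels of CYP2C19 were quantified by qRT-PCR after HepaRG cells were treated for 48 hours with test chemicals up to 100 uM (eight half-log concentrations, 0.5% DMSO vehicle). Gain or loss of signal was fitted relative to DMSO.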

[8] = read-out: CYP2C8 (gene 1558); test: LTEA_HepaRG_CYP2C8: Life Technologies and Expression Analysis (LTEA) Assay for CYP2C8 using HepaRG (AID 2283483)
In short: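 Differentiated human HepaRG cells were exposed for 48 h in serum-free induction medium to eight half-log concentrations up to 100 uM in 0.5% DMSO, in duplicate. CYP2C8 mRNA was measured by TaqMan qRT-PCR, normalized to ACTB, GAPDH and POLR2A, and fitted bidirectionally against DMSO.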

[9] = read-out: CYP2C9 (gene 1559); test: LTEA_HepaRG_CYP2C9: Life Technologies and Expression Analysis (LTEA) Assay for CYP2C9 using HepaRG (AID 2283484)
In short: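 Differentiated human HepaRG cells were exposed 48 h in serum-free induction medium to eight half-log concentrations up to 100 uM in 0.5% DMSO. CYP2C9 mRNA was measured by qRT-PCR, normalized to ACTB, GAPDH and POLR2A, and fitted bidirectionally against DMSO.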

[10] = read-out: CYP2E1 (gene 1571); test: LTEA_HepaRG_CYP2E1: Life Technologies and Expression Analysis (LTEA) Assay for CYP2E1 using HepaRG (AID 2283485)
In short: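 HepaRG cells, plated 48 h, then exposed 48 h in serum-free induction medium to eight half-log concentrations from 100 uM in 0.5% DMSO, duplicate. CYP2E1 mRNA by qRT-PCR, normalized to ACTB/GAPDH/POLR2A; bidirectional fit versus DMSO.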

[11] = read-out: CYP4A11 (gene 1579); test: LTEA_HepaRG_CYP4A11: Life Technologies and Expression Analysis (LTEA) Assay for CYP4A11 using HepaRG (AID 2283486)
In short: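 HepaRG, 48 h chem exposure, 8 conc (100 uM top, half-log), 0.5% DMSO vehicle; qRT-PCR readout, housekeeping-gene normalized; bidirectional curve fit vs DMSO baseline.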

[12] = read-out: Cytochrome P450 3A4 (Homo sapiens) (UniProt P08684); test: LTEA_HepaRG_CYP3A4: Life Technologies and Expression Analysis (LTEA) Assay for CYP3A4 using HepaRG (AID 2283487)
In short: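 Differentiated HepaRG cells in serum-free induction medium exposed in duplicate for 48 h to 8 half-log concentrations up to 100 uM in 0.5% DMSO. CYP3A4 mRNA measured by qRT-PCR normalized to ACTB, GAPDH and POLR2A; bidirectional fit versus DMSO.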

[13] = read-out: Pro-epidermal growth factor (Homo sapiens) (UniProt P01133); test: LTEA_HepaRG_EGF: Life Technologies and Expression Analysis (LTEA) Assay for Epidermal growth factor (EGF) using HepaRG (AID 2283489)
In short: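 HepaRG, 48 h dosing, 100 uM top, half-log x8, 0.5% DMSO. Readout: TaqMan qRT-PCR (Fluidigm array), housekeeping-normalized. Gain or loss of signal fit vs DMSO.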

[14] = read-out: Early growth response protein 1 (EGR1) transcription factor, EGR1 (gene 1958); test: LTEA_HepaRG_EGR1: Life Technologies and Expression Analysis (LTEA) Assay for Early growth response protein 1 (EGR1) transcription factor using HepaRG (AID 2283490)
In short: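 Differentiated human HepaRG cells in serum-free induction medium were exposed in duplicate for 48 h to eight concentrations (top 100 uM, half-log steps) in 0.5% DMSO. EGR1 mRNA was quantified by qRT-PCR, normalized to ACTB, GAPDH and POLR2A, and fitted bidirectionally versus DMSO.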

[15] = read-out: Ezrin (EZR), EZR (gene 7430); test: LTEA_HepaRG_EZR: Life Technologies and Expression Analysis (LTEA) Assay for Ezrin (EZR) using HepaRG (AID 2283491)
In short: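 Differentiated human HepaRG cells, 48 h after plating, were exposed in serum-free induction medium for 48 hours to eight half-log concentrations up to 100 uM in 0.5% DMSO. EZR mRNA was measured by TaqMan qRT-PCR, normalized to ACTB, GAPDH and POLR2A, and fitted bidirectionally against DMSO.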

[16] = read-out: Cytochrome P450 3A7 (Homo sapiens) (UniProt P24462); test: LTEA_HepaRG_CYP3A7: Life Technologies and Expression Analysis (LTEA) Assay for CYP3A7 using HepaRG (AID 2283492)
In short: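 Human HepaRG liver cells, 48 h post-plating, switched to serum-free induction medium and exposed in duplicate for 48 h. Dosing: 100 uM top, half-log dilutions, 8 points, 0.5% DMSO vehicle. Read-out: CYP3A7 mRNA, gain or loss fitted against DMSO baseline.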

[17] = read-out: Fatty Acid-Binding Protein 1 (FABP1), FABP1 (gene 2168); test: LTEA_HepaRG_FABP1: Life Technologies and Expression Analysis (LTEA) Assay for Fatty Acid-Binding Protein 1 (FABP1) using HepaRG (AID 2283494)
In short: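 Differentiated human HepaRG cells were exposed in duplicate for 48 h in serum-free induction medium to 8-point half-log concentration series topping at 100 uM in 0.5% DMSO. FABP1 mRNA measured by TaqMan qRT-PCR, normalized to ACTB/GAPDH/POLR2A; bidirectional fit versus DMSO.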

[18] = read-out: DNA damage-inducible transcript 3 (DDIT3), DDIT3 (gene 1649); test: LTEA_HepaRG_DDIT3: Life Technologies and Expression Analysis (LTEA) Assay for DNA damage-inducible transcript 3 (DDIT3) using HepaRG (AID 2283488)
In short: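 HepaRG cells, 48 h after plating, exposed 48 h in serum-free induction medium to 8 half-log concentrations up to 100 uM in 0.5% DMSO, in duplicate. DDIT3 mRNA measured by TaqMan qRT-PCR, normalized to ACTB, GAPDH and POLR2A. Fitted bidirectionally against DMSO.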

[19] = read-out: Cytochrome P450 4A22 (Homo sapiens) (UniProt Q5TCH4); test: LTEA_HepaRG_CYP4A22: Life Technologies and Expression Analysis (LTEA) Assay for Cytochrome P450 4A22 (CYP4A22) using HepaRG (AID 2283495)
In short: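 Readout is CYP4A22 transcript induction or loss, quantified by qRT-PCR and normalized to ACTB, GAPDH and POLR2A. Human HepaRG cells receive test chemicals for 48 h at eight half-log concentrations from 100 uM in 0.5% DMSO.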

Measured: AC50

Chain of Cytochrome P450 3A7 (Homo sapiens) (P24462 whole entry, looked up): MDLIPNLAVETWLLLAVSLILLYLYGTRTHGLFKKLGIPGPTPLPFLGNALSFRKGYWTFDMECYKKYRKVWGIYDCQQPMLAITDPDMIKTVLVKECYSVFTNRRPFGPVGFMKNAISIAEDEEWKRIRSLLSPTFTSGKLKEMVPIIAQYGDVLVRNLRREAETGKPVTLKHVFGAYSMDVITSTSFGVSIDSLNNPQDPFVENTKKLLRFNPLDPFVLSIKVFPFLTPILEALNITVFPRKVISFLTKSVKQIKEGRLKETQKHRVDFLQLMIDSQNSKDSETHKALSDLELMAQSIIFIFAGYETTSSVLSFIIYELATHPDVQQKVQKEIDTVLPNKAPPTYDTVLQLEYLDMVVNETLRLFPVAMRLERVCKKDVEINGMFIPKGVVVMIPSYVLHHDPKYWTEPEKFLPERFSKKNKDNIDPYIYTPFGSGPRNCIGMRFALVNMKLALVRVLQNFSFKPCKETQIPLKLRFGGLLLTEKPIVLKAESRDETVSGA
Chain of Caspase-3 (Homo sapiens) (P42574 whole entry, looked up): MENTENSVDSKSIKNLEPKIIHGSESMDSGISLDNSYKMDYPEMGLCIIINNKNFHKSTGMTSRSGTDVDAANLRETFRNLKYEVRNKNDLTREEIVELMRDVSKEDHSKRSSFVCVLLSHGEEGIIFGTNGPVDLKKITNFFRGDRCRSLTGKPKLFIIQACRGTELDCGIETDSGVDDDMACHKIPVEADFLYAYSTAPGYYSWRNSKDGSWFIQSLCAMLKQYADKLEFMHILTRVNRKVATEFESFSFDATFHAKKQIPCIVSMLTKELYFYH
Chain of Cytochrome P450 2C19 (Homo sapiens) (P33261 whole entry, looked up): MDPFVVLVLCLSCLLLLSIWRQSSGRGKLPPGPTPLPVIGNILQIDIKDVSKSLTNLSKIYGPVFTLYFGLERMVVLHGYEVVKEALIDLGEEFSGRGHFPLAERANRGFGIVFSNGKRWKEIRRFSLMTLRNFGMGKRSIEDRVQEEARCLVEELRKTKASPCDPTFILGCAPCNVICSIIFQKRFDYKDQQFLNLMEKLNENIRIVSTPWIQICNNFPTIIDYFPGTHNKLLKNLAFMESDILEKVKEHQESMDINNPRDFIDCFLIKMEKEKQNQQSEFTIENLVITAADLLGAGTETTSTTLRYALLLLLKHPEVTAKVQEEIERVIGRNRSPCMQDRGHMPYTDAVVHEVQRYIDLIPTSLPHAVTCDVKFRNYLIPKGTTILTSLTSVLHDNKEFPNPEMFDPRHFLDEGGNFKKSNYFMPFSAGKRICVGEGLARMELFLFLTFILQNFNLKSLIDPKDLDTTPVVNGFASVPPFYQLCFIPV
Chain of Cytochrome P450 3A4 (Homo sapiens) (P08684 whole entry, looked up): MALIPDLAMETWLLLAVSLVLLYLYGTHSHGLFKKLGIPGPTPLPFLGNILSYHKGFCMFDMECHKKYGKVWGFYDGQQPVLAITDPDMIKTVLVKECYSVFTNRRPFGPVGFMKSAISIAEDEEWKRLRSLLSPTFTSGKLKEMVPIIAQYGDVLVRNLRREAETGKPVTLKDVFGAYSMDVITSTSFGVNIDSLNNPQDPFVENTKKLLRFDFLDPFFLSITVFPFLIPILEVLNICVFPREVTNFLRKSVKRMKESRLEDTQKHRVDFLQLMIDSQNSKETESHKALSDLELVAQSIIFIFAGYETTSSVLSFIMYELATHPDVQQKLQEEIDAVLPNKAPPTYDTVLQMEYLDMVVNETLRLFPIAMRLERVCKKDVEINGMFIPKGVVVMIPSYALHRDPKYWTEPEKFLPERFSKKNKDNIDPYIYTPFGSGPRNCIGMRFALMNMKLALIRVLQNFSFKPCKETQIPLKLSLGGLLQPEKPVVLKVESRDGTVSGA

CNC(=O)ON=C(C)SC
not listed: [18] | [19]
inactive: all other assays above

CCOP(=O)(NC(C)C)Oc1ccc(SC)c(C)c1 (stereo not drawn)
active: [6] 22.5 µM | [7] 50 µM | [10] 34.3 µM | [11] 22.4 µM | [17] 23.8 µM
not listed: [8] | [12] | [19]
inactive: all other assays above

Cc1nn(-c2cc(NS(C)(=O)=O)c(Cl)cc2Cl)c(=O)n1C(F)F
active: [6] 11.8 µM | [7] 6.21 µM | [10] 12.8 µM | [12] 3.03 µM | [16] 7.34 µM
inactive: all other assays above

S=C1NCCN1
active: [6] 10.3 µM
not listed: [8] | [18] | [19]
inactive: all other assays above
